Data from PubChem BioAssay (NCI).
About 79,000 compounds went through this panel and 15% of them were active in at least one assay; those are over-represented in the sample as a whole. Rule as the data show it: active = growth inhibition above about 70%; inactive = the rest.

Tests used:
[1] = NCI Yeast Anticancer Drug Screen. Data for the rad50 strain (AID 155);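 also: 0% = growth of vehicle-only cultures of the same strain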; conditions: S. cerevisiae rad50 strain growth inhibition; at 50.0 µM; hits give high values
Outline: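 Genetically altered yeast (DNA repair pathway); compound treatment; growth inhibition vs vehicle ctrl.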

[2] = NCI Yeast Anticancer Drug Screen. Data for the mec2-1 strain (AID 157); conditions: S. cerevisiae mec2-1 strain, at 50.0 µM, hits give high values
Outline: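 mec2-1 yeast strain, carrying an alteration in DNA damage repair or cell cycle control, was exposed to compounds; growth inhibition was measured relative to vehicle-treated controls.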

[3] = NCI Yeast Anticancer Drug Screen. Data for the sgs1 mgt1 strain (AID 161);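 also: 0% = growth of cultures given vehicle only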; conditions: S. cerevisiae sgs1 mgt1 strain, at 50.0 µM, hits give high values
Outline: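 Yeast cells carrying a defined DNA-repair defect were exposed to test compounds. Growth inhibition was measured relative to vehicle-treated controls.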

[4] = NCI Yeast Anticancer Drug Screen. Data for the cln2 rad14 strain (AID 165);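 also: 0% = growth equal to vehicle treated cultures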; conditions: S. cerevisiae cln2 rad14 strain, at 50.0 µM, hits give high values
Outline: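 Yeast carrying cln2 and rad14 alterations (cell cycle control and DNA damage repair) were exposed to compounds. Growth inhibition was measured against vehicle-treated controls.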

[5] = NCI Yeast Anticancer Drug Screen. Data for the bub3 strain (AID 167); conditions: S. cerevisiae bub3 mutant strain, at 50.0 µM, hits give high values
Outline: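 Yeast carrying a defined mutation is treated with each compound, and growth is compared with that of vehicle-exposed cells to give inhibition.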

[6] = NCI Yeast Anticancer Drug Screen. Data for the mlh1 rad18 strain (AID 175); conditions: S. cerevisiae mlh1 rad18 strain growth inhibition; at 50.0 µM; hits give high values
Outline: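 Growth inhibition of the yeast strain was measured after compound exposure and expressed relative to vehicle-treated controls. The strain carries defined defects in DNA damage repair.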

Measured: growth inhibition

CS(=O)(=O)OC1COCOC1C1OCOCC1OS(C)(=O)=O (stereo unspecified)
inactive: [1] 7.8% | [2] 1.35% | [3] 10.5% | [4] -10.4% | [5] -6% | [6] -0.55%

CC(=O)NCCc1ccc(C(=O)O)cc1
inactive: [1] -17% | [2] -1% | [3] 2.2% | [4] -34.2% | [5] -11.4% | [6] 3.65%

O/N=C(/Cc1ccccc1)c1ccccc1
inactive: [1] 26.6% | [2] 33.6% | [3] 11.1% | [4] -17.1% | [5] 5.15% | [6] 17.8%

CC(=O)OCC(OC(C)=O)C1OC2OC(C)(C)OC2C1OS(C)(=O)=O (stereo unspecified)
inactive: [1] 15.2% | [2] 10.3% | [3] 17.6% | [4] -27.6% | [5] 28.6% | [6] 4.95%

OCCN(CCO)C(Cc1ccccc1)Cc1ccccc1
inactive: [1] -7.9% | [2] -9.95% | [3] -1.7% | [4] -11.1% | [5] 26.4% | [6] -22.9%

Cc1ccc(N=c2cc(-c3ccccc3)oc3ccccc23)cc1
inactive: [1] 11.9% | [2] -1.25% | [3] 11.7% | [4] 3.7% | [5] 12.7% | [6] 20.4%

Cc1c(C)n2c(=O)n(-c3ccccc3)c(=O)n2c1=O
inactive: [1] -38% | [2] -27.1% | [3] -5.55% | [4] -27.2% | [5] -7.75% | [6] -1.85%

O=C1c2ccccc2C(=CC=C2c3ccccc3Sc3ccccc32)c2ccccc21
inactive: [1] 11.9% | [2] 25.9% | [3] -35% | [4] 9.55% | [5] 24.2% | [6] -5.75%

ClCCOCc1ccc(Cl)cc1Cl
inactive: [1] 24.6% | [2] 8.9% | [3] 8.4% | [4] 0.7% | [5] -3.7% | [6] 19.9%

COC(=O)C1(CC(=O)c2cccs2)NC(=S)NC(=O)C1C#N (stereo unspecified)
inactive: [1] 9.4% | [2] 3.55% | [3] -7.5% | [4] -3.35% | [5] -11.3% | [6] 2.55%

CCOC(=O)C(CCC#N)(CCC#N)C(C)=O
inactive: [1] -8.5% | [2] -1.65% | [3] -4.7% | [4] -64.8% | [5] 0.15% | [6] 15.1%

CN(C)/N=N/c1nc2c(c(=O)n(C)c(=O)n2C)n1C
inactive: [1] -2.25% | [2] 20.2% | [3] -8.8% | [4] 5.05% | [5] -5.4% | [6] 15.7%

Cc1cccnc1Br
inactive: [1] -25.2% | [2] -9.85% | [3] -5.05% | [4] -29.6% | [5] -5.65% | [6] -26.1%

Cc1cccc(C(N)=O)c1
inactive: [1] 22.6% | [2] 6.7% | [3] 3.3% | [4] -4.75% | [5] 8.95% | [6] 32.9%

CCCNC(=O)c1ccccc1O
inactive: [1] 9.95% | [2] 3.05% | [3] 3.9% | [4] 1.4% | [5] 0.3% | [6] 7.45%

CCCCCCCCCCCCCCCC1=NN(c2ccccc2)C(=O)C1N=Nc1ccccc1 (stereo unspecified)
inactive: [1] 8.2% | [2] -8.95% | [3] -0.75% | [4] -10.2% | [5] -3.3% | [6] 2.05%

C/C(=N\NC(N)=S)c1ccc(C)cc1C
inactive: [1] 45.4% | [2] -3.75% | [3] 57% | [4] 25.9% | [5] 7.55% | [6] 59.5%

O=C(NCCCl)NCC1CCCCO1 (stereo unspecified)
inactive: [1] -2.8% | [2] 7% | [3] 0.2% | [4] -76.3% | [5] -3.9% | [6] -12%

CC(O)(c1ccccc1)C1CC1 (stereo unspecified)
inactive: [1] -1.55% | [2] -29.2% | [3] -16.7% | [4] -0.65% | [5] -16.1% | [6] -4.05%

COC(=O)c1ccccc1C#CC#Cc1ccccc1C(=O)OC
inactive: [1] -5.25% | [2] -32.1% | [3] 4.6% | [4] 8.85% | [5] -2.4% | [6] -3.5%

CCCNc1ncnc2c1ncn2C
inactive: [1] 10.6% | [2] -15% | [3] -3.55% | [4] 7.65% | [5] 7.45% | [6] -4.65%

NC(N)=Nc1nc2ccccc2[nH]1
inactive: [1] 15.9% | [2] -2.85% | [3] 19.4% | [4] -26.4% | [5] 11.7% | [6] 18.1%

O=C(O)c1ccccc1Nc1nc2ccccc2o1
inactive: [1] -1.85% | [2] 2.15% | [3] -7.05% | [4] -26.6% | [5] 15.2% | [6] 0.25%

Nc1ccc(C(=O)O)cc1[N+](=O)[O-]
inactive: [1] -0.85% | [2] -4.65% | [3] -3.7% | [4] -14.6% | [5] 2.15% | [6] -1.5%

CC(=O)OCC1=COC(OC(=O)CC(C)(C)OC(C)=O)C2C1=CC(OC(=O)CC(C)C)[C@@]21CO1 (stereo partly specified)
inactive: [1] 14.4% | [2] 16.4% | [3] 3.6% | [4] 6.3% | [5] 6.75% | [6] 9.95%

N#Cc1ccc(CSC2=C(c3ccc(Cl)cc3)S/C(=C3\SC(SCc4ccc(C#N)cc4)=C(c4ccc(Cl)cc4)S3)S2)cc1
inactive: [1] -16.8% | [2] -15.3% | [3] -19.9% | [4] 7.7% | [5] -8.4% | [6] -25.9%

CC(C)c1ccc(OCC2CCCO2)cc1 (stereo unspecified)
inactive: [1] 37.4% | [2] 0.95% | [3] 39% | [4] 41.7% | [5] 28.9% | [6] 27.4%

Cc1cccc(Cl)c1N=Nc1c(C)nc(N)nc1-c1ccccc1
inactive: [1] 7.1% | [2] 15.8% | [3] 5.8% | [4] -11.5% | [5] 1.1% | [6] 7.8%

O=C(c1cccc([N+](=O)[O-])c1)N1CCOCC1
inactive: [1] -2.65% | [2] -10% | [3] 1.45% | [4] -36.4% | [5] 3.7% | [6] 14.1%

Cn1cnc([N+](=O)[O-])c1SC1=NCCS1
inactive: [1] 7.8% | [2] -1.4% | [3] 10.2% | [4] 25.3% | [5] 22.9% | [6] -7.5%

Cc1ccc(C=C(C(=O)O)C(=O)O)o1
inactive: [1] -21.3% | [2] -29.4% | [3] -17.6% | [4] -8.05% | [5] -13.4% | [6] -56.2%

O=C(O)CC(=O)CC(=O)c1ccccc1
inactive: [1] -14.8% | [2] -18.5% | [3] -23.4% | [4] -30.7% | [5] -2.1% | [6] -7.4%

CC(C)(C)c1cc(-c2cc(C(C)(C)C)nc(N)n2)nc(N)n1
inactive: [1] -4.9% | [2] -14.1% | [3] -14% | [4] -18.7% | [5] -35.3% | [6] -16.4%

COc1c(O)c(/C=C/C(=O)NN)cc2ccoc12
inactive: [1] -4.75% | [2] -10.3% | [3] -25.1% | [4] -16.5% | [5] 15.8% | [6] -23.9%

CCc1c(C)c(C)c(C)c(C)c1C(C)=O
inactive: [1] -5% | [2] -22.4% | [3] -7.35% | [4] 20.1% | [5] 6.4% | [6] -26.6%

CCOC(=O)c1[nH]c(C)c(/C(C)=N\NC(N)=O)c1C
inactive: [1] -20.2% | [2] -14.7% | [3] -7.4% | [4] -20.9% | [5] 8% | [6] 10.5%

CC(SCCNC(N)=O)C(N)=O (stereo unspecified)
inactive: [1] -16.1% | [2] -7.8% | [3] -6.6% | [4] -28.4% | [5] 7.25% | [6] -14.4%

CC(=O)OCC1OC(N=[N+]=[N-])C(OC(C)=O)C(OC(C)=O)C1OC1OC(COC(C)=O)C(OC(C)=O)C(OC(C)=O)C1OC(C)=O (stereo unspecified)
inactive: [1] -19.1% | [2] -29.9% | [3] -16.2% | [4] -0.35% | [5] 5.55% | [6] -17.1%

CCC1(C)C(=O)c2ccccc2N(C)C1=O (stereo unspecified)
inactive: [1] -5.55% | [2] -10.1% | [3] -9.5% | [4] -37.9% | [5] 5% | [6] -6.25%

N#CC(C(=O)C(=O)Nc1cccc(Cl)c1)c1ccccc1 (stereo unspecified)
inactive: [1] -4.55% | [2] -6.9% | [3] -19% | [4] -89.1% | [5] -11.8% | [6] -4.2%

Cc1ccccc1C1OC2=C(Nc3ccc([N+](=O)[O-])cc3N2)C1=O (stereo unspecified)
inactive: [1] 37.5% | [2] 21.4% | [3] 38% | [4] 20.2% | [5] 27.2% | [6] 45.6%
